Active and inactive are the calls of the source.
Experiments:
[1] = test system: Human papillomavirus type 1a protein E7 (residues 44-93); test: small molecules binding HPV E7 44-93 – biochemical, small-molecule microarray, residues 44-93, 635 nm fluorescence, primary screen (AID 1108); settings: fluorescence 635 nm, higher = more signal;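 note: E7 fragment applied at 1 µg/mL in TBST for 1 h at 4 C; score combines spot fluorescence with its signal to noise ratio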
[2] = hepatitis C replication reporter changes, two-sided – Huh7 cells, luciferase reporter, HCV replication inhibitor project, primary screen (AID 1109); settings: Huh7 HCV replicon luciferase reporter, 48 h; higher = more signal;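 note: huh7 hepatoma cells harbouring a luciferase neomycin HCV replicon reporter; luciferase luminescence as measure of HCV replicon replication; test concentration not given here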
[3] = target: Left-right determination factor 2 (Homo sapiens) (UniProt O00292); test: small molecules binding LEFTY2 protein – biochemical, small-molecule microarray, 635 nm fluorescence scan, primary screen (AID 1110); settings: higher = more signal
Chain of Left-right determination factor 2 (Homo sapiens) (O00292 whole entry, looked up): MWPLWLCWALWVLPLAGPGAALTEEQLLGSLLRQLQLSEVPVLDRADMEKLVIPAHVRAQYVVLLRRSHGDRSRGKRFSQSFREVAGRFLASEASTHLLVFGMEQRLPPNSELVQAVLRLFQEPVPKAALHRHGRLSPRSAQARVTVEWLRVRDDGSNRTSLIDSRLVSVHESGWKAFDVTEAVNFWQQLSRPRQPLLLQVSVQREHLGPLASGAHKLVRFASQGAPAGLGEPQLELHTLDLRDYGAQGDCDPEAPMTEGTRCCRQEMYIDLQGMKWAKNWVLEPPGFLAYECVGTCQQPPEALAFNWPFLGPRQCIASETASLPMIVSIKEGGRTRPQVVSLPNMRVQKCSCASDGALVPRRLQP

[4] = target: Calmodulin-1 (Homo sapiens) (UniProt P0DP23); test: small molecules binding calmodulin-1 with EGTA – biochemical, small-molecule microarray, Cy5-labelled CALM1, profiling panel (AID 1111); settings: Cy5-CALM1 binding fluorescence, higher = more signal;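 note: labelled calmodulin applied in Tris saline Tween buffer holding calcium plus EGTA and DTT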
[5] = target: Calmodulin-1 (Homo sapiens) (UniProt P0DP23); test: small molecules binding Ca-loaded calmodulin-1 – biochemical, small-molecule microarray, Cy5-labelled CALM1, plus calcium, artefact control for SMM control-protein annotation, profiling panel (AID 1112); settings: Cy5-CALM1 binding fluorescence, higher = more signal;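 note: score merges spot fluorescence with signal to noise from triplicate slides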
[6] = probe aWnt5a binding to arrayed compounds – biochemical, biotinylated probe, 635/667 nm fluorescence, primary screen (AID 1113); settings: small-molecule microarray, higher = more signal;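 note: score merges 667 nm fluorescence intensity with signal-to-noise per printed feature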
[7] = probe aShh binding to arrayed compounds – biochemical, biotinylated probe, 635/667 nm fluorescence, primary screen (AID 1114); settings: small-molecule microarray, higher = more signal;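 note: probe is biotin-labelled aShh protein from a stem cell growth factor screen; measures binding of labelled protein to compounds printed on the slide; score merges feature fluorescence at 667 nm with signal-to-noise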
[8] = probe aNog binding to arrayed compounds – biochemical, biotinylated probe, 635/667 nm fluorescence, primary screen (AID 1115); settings: small-molecule microarray, higher = more signal;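 note: probe is biotinylated aNog protein used at 0.15 µg/mL for 1 h at 4 C; z-score combines 667 nm fluorescence of each spot with its signal to noise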
[9] = target: Torsin-1A-interacting protein 1 (Homo sapiens) (UniProt Q5JTV8); test: compound microarray binding of lysate hLAP1 – cell lysate, small-molecule microarray, COS7 lysate, 635/667 nm fluorescence, primary screen (AID 1116); settings: 635 nm fluorescence, higher = more signal
Chain of Torsin-1A-interacting protein 1 (Homo sapiens) (Q5JTV8 whole entry, looked up): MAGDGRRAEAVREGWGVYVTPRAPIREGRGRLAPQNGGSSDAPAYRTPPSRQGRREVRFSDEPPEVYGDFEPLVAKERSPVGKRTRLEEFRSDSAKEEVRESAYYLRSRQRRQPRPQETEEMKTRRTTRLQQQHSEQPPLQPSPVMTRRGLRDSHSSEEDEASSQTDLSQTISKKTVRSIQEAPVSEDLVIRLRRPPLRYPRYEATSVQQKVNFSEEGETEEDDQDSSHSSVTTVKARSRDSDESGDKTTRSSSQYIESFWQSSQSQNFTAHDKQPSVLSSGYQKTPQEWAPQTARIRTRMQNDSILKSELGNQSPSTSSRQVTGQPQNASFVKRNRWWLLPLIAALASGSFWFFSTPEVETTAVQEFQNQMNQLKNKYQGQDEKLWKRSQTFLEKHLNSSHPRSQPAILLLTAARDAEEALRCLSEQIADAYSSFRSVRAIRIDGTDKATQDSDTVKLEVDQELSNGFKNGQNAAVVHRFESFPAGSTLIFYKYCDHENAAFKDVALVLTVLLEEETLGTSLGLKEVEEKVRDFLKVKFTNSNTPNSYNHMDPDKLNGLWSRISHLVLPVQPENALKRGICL

[10] = target: Alpha-bungarotoxin (Bungarus multicinctus) (UniProt P60615); test: compounds binding labelled alpha-BTX control protein – biochemical, small-molecule microarray, Alexa647 label, 635/667 nm fluorescence, artefact control for SMM control protein annotation, profiling panel (AID 1117); settings: alpha-BTX-A647 binding fluorescence, higher = more signal
Chain of Alpha-bungarotoxin (Bungarus multicinctus) (P60615 whole entry, looked up): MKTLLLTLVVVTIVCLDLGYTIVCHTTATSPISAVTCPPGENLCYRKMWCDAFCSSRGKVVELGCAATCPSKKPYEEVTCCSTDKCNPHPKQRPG

Albumin (Bos taurus) = Albumin (Bos taurus) (UniProt P02769); test: compounds binding labelled BSA control protein – biochemical, small-molecule microarray, Alexa647 label, 635/667 nm fluorescence, artefact control for SMM control protein annotation, profiling panel (AID 1118); settings: BSA-A647 binding, fluorescence 635 nm, higher = more signal;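 note: score merges 667 nm emission intensity and signal-to-noise per printed compound spot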
Chain of Albumin (Bos taurus) (P02769 whole entry, looked up): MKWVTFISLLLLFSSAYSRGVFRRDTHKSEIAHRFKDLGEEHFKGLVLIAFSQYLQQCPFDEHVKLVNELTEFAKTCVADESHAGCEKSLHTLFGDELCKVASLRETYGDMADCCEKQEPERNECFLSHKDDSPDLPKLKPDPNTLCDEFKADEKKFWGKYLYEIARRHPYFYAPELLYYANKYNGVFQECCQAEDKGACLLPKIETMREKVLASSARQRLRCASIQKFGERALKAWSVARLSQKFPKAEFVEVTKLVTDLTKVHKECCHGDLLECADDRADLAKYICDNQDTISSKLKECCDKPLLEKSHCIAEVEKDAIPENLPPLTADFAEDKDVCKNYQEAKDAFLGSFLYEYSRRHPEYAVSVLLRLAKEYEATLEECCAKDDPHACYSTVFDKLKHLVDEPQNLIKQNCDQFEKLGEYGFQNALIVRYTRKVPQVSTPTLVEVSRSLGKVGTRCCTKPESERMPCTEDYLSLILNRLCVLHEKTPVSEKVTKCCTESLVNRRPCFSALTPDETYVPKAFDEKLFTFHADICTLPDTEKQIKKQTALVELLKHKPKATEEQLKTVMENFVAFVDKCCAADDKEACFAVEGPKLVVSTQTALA

[11] = probe aXIP binding to arrayed compounds – biochemical, NeuroSMM set, 635/667 nm fluorescence, primary screen (AID 1119); settings: small-molecule microarray, higher = more signal, called active from +8 up or from −8 down;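 note: probe is the protein aXip251-270 applied at 1 µg/mL to compound-printed slides; binding of probe to printed compounds measured as 667 nm fluorescence plus signal to noise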
[12] = probe aNOTCH3 binding on compound microarray – biochemical, small-molecule microarray, 635/667 nm fluorescence, primary screen (AID 1120); settings: higher = more signal;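 note: probe is a biotin-tagged antibody raised against NOTCH3 rather than NOTCH3 protein; score merges spot fluorescence near 667 nm with spot signal to noise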
[13] = probe aNOTCH2 binding on compound microarray – biochemical, small-molecule microarray, 635/667 nm fluorescence, primary screen (AID 1121); settings: higher = more signal;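 note: score merges feature fluorescence read at 667 nm with its signal to noise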
[14] = target: Carbonic anhydrase 2 (Homo sapiens) (UniProt P00918); test: compounds binding carbonic anhydrase 2 – biochemical, small-molecule microarray, Alexa647-labelled CAII, profiling panel (AID 1122); settings: CAII-A647 binding fluorescence, higher = more signal
[15] = COS7 lysate on small-molecule microarray, probe aHis, 635 nm (AID 1123); settings: COS7 cell lysate, fluorescence, higher = more signal;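 note: z-score combines 667nm fluorescence intensity with signal-to-noise per printed compound spot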
[16] = probe aLAP1 signal on lysate-treated microarray – cell lysate, small-molecule microarray, COS7 lysate, primary screen (AID 1124); settings: probe aLAP1, fluorescence, higher = more signal;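 note: lysate comes from COS7 cells expressing LAP1 and is applied at 0.3 µg/mL; score merges spot fluorescence near 667 nm with signal-to-noise over triplicate slides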
Sam68 (KHDRBS1) = test: compounds binding KHDRBS1 protein – biochemical, small-molecule microarray, 635 nm fluorescence, primary screen (AID 1125); settings: higher = more signal;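 note: score merges 667 nm channel intensity with signal to noise over triplicate slides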
[17] = test system: Chordin-like protein 2 (CHRDL2); test: compounds binding chordin-like 2 – biochemical, small-molecule microarray, 635 nm fluorescence, primary screen (AID 1126); settings: fluorescence 635 nm, higher = more signal;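 note: printed compound slides probed with Chrdl2 protein at 4 µg/mL for 1 h at 4 C; score merges 667 nm emission intensity with signal to noise over three replicate slides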
[18] = target: Concanavalin-A (Canavalia ensiformis) (UniProt P02866); test: compounds binding concanavalin A lectin – biochemical, small-molecule microarray, Alexa647 label, 635 nm, artefact control for SMM control protein annotation, primary screen (AID 1127); settings: ConA-A647 binding fluorescence, higher = more signal;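 note: z combines 667 nm emission intensity with signal-to-noise across three replicate slides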
Chain of Concanavalin-A (Canavalia ensiformis) (P02866 whole entry, looked up): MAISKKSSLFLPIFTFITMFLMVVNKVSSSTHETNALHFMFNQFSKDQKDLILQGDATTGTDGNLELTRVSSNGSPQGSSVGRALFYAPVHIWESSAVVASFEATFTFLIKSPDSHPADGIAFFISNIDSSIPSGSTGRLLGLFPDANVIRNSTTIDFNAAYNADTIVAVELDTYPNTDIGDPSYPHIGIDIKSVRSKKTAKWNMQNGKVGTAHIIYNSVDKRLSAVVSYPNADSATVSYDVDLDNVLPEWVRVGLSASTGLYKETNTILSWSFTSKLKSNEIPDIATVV

Row | SMILES | composite z-score [1] | z-score [2] | composite z-score [3] | composite z-score [4] | composite z-score [5] | composite z-score [6] | composite z-score [7] | composite z-score [8] | composite z-score [9] | composite z-score [10] | composite z-score (Albumin (Bos taurus)) | composite Z-score [11] | composite z-score [12] | composite z-score [13] | composite z-score [14] | composite z-score [15] | composite z-score [16] | composite z-score (Sam68 (KHDRBS1)) | composite z-score [17] | composite z-score [18]
1 | [N-]=[N+]=NCc1ccccc1[C@H]1OC(c2ccc(OCCCO)cc2)=N[C@@]1(Cc1ccccc1N=[N+]=[N-])C(=O)O | 1.41 | -0.304 | -0.0361 | 1.82 | 0.83 | -0.0161 | 0.385 | 0.19 | 0.765 | 1.98 | 0.892 | 0.59 (inactive) | 0.297 | 0.0889 | 0.63 | 1.43 | 0.455 | 1.33 | 0.0332 | 1.14
2 | O=C1C2C=CC(C(O)C3CC=CCC3)N(Nc3ccc([N+](=O)[O-])cc3)C2C(=O)N1c1ccccc1 (stereo not given) | 0.34 | 0.276 | 0.485 | 1.76 | -0.0685 | 0.22 | 0.262 | 1.39 | 1.75 | 1.87 | 0.82 | 0.626 (inactive) | 0.749 | 0.326 | 0.693 | 2.5 | 1.21 | 1.33 | 0.729 | 1.07
3 | COC(=O)[C@@]1(Cc2ccc(F)cc2)[C@H]2c3cc(C(=O)N(C)C)n(CCF)c3C[C@H]2CN1C(=O)c1ccccc1 | -0.999 | -1.38 | -0.0571 | 0.838 | 0.55 | 0.0657 | 0.337 | 0.787 | 0.163 | 0.3 | 0.914 | 0.312 (inactive) | -0.0044 | 0.057 | 0.733 | 2.6 | 0.89 | 0.706 | -0.411 | 0.476
4 | COC(=O)[C@@]1(Cc2ccc(F)cc2)[C@H]2c3cc(C(=O)N4CCCC4)n(CCc4c[nH]c5cc(F)ccc45)c3C[C@H]2CN1C(=O)c1ccccc1 | 1.41 | -1.62 | 0.119 | 1.91 | 1.2 | 0.562 | 0.472 | -0.615 | -0.291 | 0.841 | 0.978 | 0.905 (inactive) | 1.05 | 0.488 | 0.767 | 2.76 | 0.202 | 1.33 | 0.212 | 1.03
5 | C=CC[C@]12N=C(c3ccc(OCCCO)cc3)O[C@H]1c1ccccc1N(CCC)C2=O | 0.685 | -1.99 | 0.546 | 0.117 | -0.267 | 0.0344 | 0.187 | 0.993 | 1.46 | 0.666 | -0.0791 | 1.91 (inactive) | 0.467 | 0.14 | 0.705 | 2.85 | 0.674 | 1.29 | 1.2 | 1.09
6 | COc1ccc(NN2C(C(O)c3ccc(F)cc3)C=CC3C(=O)N(C4CCCCC4)C(=O)C32)cc1 (stereo not given) | 1.44 | -0.502 | 0.14 | 1.08 | 0.722 | 0.0919 | 0.108 | 1.03 | 0.297 | 1.37 | 0.861 | -0.0189 (inactive) | 0.183 | -0.0161 | 0.649 | 1.39 | 0.0892 | 1.29 | -0.0299 | 1.13
7 | CN(C)CCCC[C@@H]1NC(=O)[C@H]2C[C@@H](C(=O)NCCCCCCNC(=O)CS)[C@@H](c3cccc(OCCO)c3)N2C1=O | 0.521 | 0.0145 | -0.17 | -0.0373 | -0.323 | -0.113 | -0.0709 | -0.429 | 0.358 | 0.539 | 0.105 | 0.333 (inactive) | -0.195 | -0.105 | 0.249 | 1.01 | 0.586 | 0.378 | -0.0352 | 0.847
8 | CC(C)(C)OC(=O)N1[C@@H](C=C(Br)Br)COC1(C)C | 0.943 | -0.213 | 0.514 | -0.177 | -0.41 | -0.0944 | -0.167 | 0.0051 | 1.29 | 0.398 | -0.121 | 0.274 (inactive) | 0.0522 | -0.104 | -0.0481 | 0.259 | 0.136 | 0.839 | 0.644 | 0.556
9 | O=C(N1CCOCC1)[C@]1(CCS(=O)(=O)c2ccccc2)N=C(c2ccc(OCCCO)cc2)O[C@@H]1c1ccccc1 | 0.794 | -0.954 | -0.685 | 1.52 | 1.14 | -0.0445 | 0.123 | -0.087 | 2.3 | 1.82 | 1.03 | 1.35 (inactive) | 0.149 | -0.0256 | 0.441 | 2.86 | 0.473 | 1.31 | -0.62 | 1.21
10 | NCCCCCCNC(=O)[C@@H]1C[C@@H]2C(=O)NCC(=O)N2[C@@H]1c1cccc(OCCO)c1 | 1.3 | -0.453 | 1.09 | -0.115 | 0.293 | 0.14 | 0.0639 | -0.077 | 0.95 | 0.872 | 0.432 | 0.671 (inactive) | 0.155 | 0.0001 | 0.695 | 1.47 | 0.758 | 1.2 | 1.18 | 0.828
11 | C=CCNC(=O)[C@H]1[C@@H]2C(=O)O[C@@H](c3ccccc3)[C@@H](c3ccccc3)N2[C@@H](c2ccc(O)cc2)[C@]12C(=O)N(C(=O)OCCOC)c1ccc(C#Cc3ccc(OC)cc3)cc12 | 1.33 | -1.09 | 0.254 | 1.38 | -0.0807 | -0.001 | 0.229 | -0.477 | 0.42 | 0.286 | 0.451 | -0.0437 (inactive) | 0.0271 | -0.112 | 0.382 | 0.428 | 0.5 | 0.934 | -0.142 | 0.876
